# Legend:
# Test in all cases: DAPPL (digital affinity profiling via proximity ligation, sequencing); 10 mM Tris-HCl pH 7.5, 50 mM NaCl, 1 mM DTT, 4% glycerol, room temperature, 30 min; GST-TFs on glutathione beads, 16-mer random dsDNA library, 0.1% formaldehyde crosslink after washing; high values mean tight binding
# FLI1 = target: T1, FLI1 (Homo sapiens, UniProt Q01543 1-452); conditions: protein: recombinant; tags: N-terminal GST; dsDNA, one strand shown
# T1 sequence: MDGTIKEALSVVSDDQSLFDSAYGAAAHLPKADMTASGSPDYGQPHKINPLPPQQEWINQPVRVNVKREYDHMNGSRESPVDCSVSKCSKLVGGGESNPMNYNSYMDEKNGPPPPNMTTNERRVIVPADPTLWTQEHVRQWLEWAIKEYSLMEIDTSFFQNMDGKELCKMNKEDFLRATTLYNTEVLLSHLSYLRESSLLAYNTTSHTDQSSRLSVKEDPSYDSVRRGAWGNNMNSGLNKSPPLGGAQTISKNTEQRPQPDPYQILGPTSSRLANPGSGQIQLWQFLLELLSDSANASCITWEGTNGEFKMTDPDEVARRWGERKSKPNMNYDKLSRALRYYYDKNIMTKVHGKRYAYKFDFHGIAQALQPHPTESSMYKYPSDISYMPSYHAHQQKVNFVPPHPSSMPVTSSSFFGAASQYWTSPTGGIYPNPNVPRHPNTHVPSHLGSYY
# Outline: (§1)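 A tag-only sample was pooled with DNA-barcoded human transcription factors that had been expressed in yeast as GST fusions and captured on glutathione beads. The pools were incubated for 30 min at room temperature with 200 nmole of a random double-stranded 16-mer DNA library in Tris/NaCl/DTT/glycerol buffer, then washed, crosslinked with 0.1% formaldehyde, proximity-ligated (BsaI/T4 ligase, 1 h, 37 °C), PCR-amplified and sequenced on an Illumina NextSeq500. Binding signal is each hexamer's read frequency for a factor divided by its frequency for the tag-only sample.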
# ELK1 = target: T2, ELK1 (Homo sapiens, UniProt P19419 1-428); conditions: protein: recombinant; tags: N-terminal GST; dsDNA, one strand shown
# T2 sequence: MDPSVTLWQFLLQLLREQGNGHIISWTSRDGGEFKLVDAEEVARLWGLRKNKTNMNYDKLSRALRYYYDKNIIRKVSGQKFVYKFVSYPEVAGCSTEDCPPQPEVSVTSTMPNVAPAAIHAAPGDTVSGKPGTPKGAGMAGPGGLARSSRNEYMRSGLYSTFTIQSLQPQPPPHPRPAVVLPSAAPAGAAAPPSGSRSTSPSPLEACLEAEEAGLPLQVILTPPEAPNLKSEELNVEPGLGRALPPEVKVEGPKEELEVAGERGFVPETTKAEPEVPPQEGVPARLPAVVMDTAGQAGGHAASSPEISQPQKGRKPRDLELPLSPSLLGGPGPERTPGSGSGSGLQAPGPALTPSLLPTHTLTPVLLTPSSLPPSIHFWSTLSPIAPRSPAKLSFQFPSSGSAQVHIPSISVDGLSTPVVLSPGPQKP
# Outline: as §1
# GABPA = target: T3, GABPA (Homo sapiens, UniProt Q06546 1-454); conditions: protein: recombinant; tags: N-terminal GST; dsDNA, one strand shown
# T3 sequence: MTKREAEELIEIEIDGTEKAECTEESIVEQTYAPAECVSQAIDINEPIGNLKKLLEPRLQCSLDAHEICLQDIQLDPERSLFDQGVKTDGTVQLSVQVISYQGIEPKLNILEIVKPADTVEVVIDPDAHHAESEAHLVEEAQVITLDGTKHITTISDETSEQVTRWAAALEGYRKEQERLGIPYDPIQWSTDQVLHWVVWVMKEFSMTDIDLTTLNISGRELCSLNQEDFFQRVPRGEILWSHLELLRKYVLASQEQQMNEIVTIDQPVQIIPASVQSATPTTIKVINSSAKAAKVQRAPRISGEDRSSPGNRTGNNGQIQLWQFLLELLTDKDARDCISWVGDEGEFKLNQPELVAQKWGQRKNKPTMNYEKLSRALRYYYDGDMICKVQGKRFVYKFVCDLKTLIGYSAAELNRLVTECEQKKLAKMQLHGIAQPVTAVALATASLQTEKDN
# Outline: as §1
# ERG = target: T4, ERG (Homo sapiens, UniProt P11308 1-479); conditions: protein: recombinant; tags: N-terminal GST; dsDNA, one strand shown
# T4 sequence: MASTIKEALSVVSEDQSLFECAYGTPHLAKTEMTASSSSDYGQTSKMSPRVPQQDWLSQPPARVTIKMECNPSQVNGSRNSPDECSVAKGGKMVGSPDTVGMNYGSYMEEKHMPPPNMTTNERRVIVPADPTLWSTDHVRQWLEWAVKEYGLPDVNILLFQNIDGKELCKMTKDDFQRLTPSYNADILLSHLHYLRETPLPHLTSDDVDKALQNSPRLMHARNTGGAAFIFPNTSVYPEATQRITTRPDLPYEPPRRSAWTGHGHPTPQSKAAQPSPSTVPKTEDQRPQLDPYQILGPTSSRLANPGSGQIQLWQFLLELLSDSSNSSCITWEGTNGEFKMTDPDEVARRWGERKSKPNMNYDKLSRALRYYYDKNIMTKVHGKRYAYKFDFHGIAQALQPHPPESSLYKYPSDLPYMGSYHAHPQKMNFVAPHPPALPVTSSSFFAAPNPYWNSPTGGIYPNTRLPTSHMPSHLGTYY
# Outline: as §1
# ELF1 = ELF1 (Homo sapiens, UniProt P32519 1-619); conditions: protein: recombinant; tags: N-terminal GST; dsDNA, one strand shown
# ELF1, sequence (P32519 whole entry): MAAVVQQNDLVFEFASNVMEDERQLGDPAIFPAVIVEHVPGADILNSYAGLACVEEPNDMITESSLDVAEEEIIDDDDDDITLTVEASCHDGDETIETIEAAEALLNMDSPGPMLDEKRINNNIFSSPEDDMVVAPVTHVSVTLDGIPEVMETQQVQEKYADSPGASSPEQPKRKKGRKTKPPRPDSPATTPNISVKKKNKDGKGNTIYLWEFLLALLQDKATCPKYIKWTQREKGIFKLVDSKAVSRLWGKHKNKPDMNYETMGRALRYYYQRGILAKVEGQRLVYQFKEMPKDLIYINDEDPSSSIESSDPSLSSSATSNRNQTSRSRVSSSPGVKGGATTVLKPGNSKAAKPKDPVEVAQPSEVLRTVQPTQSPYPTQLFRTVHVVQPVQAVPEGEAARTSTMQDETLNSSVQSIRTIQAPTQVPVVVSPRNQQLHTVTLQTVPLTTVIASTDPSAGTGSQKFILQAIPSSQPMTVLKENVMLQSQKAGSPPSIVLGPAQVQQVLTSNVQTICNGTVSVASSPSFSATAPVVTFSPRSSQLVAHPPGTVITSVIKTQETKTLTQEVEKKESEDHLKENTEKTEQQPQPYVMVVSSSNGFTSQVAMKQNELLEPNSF
# Outline: as §1
# EHF = target: T5, EHF (Homo sapiens, UniProt Q9NZC4 1-300); conditions: protein: recombinant; tags: N-terminal GST; dsDNA, one strand shown
# T5 sequence: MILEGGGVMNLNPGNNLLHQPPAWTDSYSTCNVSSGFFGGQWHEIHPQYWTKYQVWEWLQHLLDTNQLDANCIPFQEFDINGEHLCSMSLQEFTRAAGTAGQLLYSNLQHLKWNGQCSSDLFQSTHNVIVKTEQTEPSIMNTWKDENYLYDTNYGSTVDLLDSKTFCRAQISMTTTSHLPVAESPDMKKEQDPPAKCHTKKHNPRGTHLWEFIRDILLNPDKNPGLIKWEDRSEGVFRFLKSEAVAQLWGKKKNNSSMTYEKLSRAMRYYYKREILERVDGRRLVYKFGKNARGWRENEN
# Outline: as §1
# SPI1 = SPI1 (Homo sapiens, UniProt P17947 1-270); conditions: protein: recombinant; tags: N-terminal GST; dsDNA, one strand shown
# Outline: as §1
# SPIB = SPIB (Homo sapiens, UniProt Q01892 1-262); conditions: protein: recombinant; tags: N-terminal GST; dsDNA, one strand shown
# SPIB, sequence (Q01892 whole entry): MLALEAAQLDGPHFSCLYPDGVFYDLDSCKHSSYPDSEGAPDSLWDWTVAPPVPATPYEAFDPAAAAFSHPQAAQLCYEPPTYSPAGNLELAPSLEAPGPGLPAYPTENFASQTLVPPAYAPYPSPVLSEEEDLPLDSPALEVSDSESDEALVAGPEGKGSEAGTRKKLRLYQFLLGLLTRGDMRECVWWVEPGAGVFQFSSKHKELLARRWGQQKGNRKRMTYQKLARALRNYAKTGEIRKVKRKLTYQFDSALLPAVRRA
# Outline: as §1
# ELK3 = target: T6, ELK3 (Homo sapiens, UniProt P41970 1-407); conditions: protein: recombinant; tags: N-terminal GST; dsDNA, one strand shown
# T6 sequence: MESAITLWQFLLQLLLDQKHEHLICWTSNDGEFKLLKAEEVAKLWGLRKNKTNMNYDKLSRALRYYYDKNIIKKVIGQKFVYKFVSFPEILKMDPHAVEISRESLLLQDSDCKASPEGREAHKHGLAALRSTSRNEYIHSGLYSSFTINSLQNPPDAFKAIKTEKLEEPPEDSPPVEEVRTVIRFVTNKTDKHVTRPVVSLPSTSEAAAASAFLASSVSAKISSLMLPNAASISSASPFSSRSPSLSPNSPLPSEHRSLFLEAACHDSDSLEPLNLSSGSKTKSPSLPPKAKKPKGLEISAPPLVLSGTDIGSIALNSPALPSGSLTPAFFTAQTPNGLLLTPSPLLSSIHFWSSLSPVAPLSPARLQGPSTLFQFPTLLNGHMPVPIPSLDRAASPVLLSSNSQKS
# Outline: as §1
# FEV = target: T7, FEV (Homo sapiens, UniProt Q99581 1-238); conditions: protein: recombinant; tags: N-terminal GST; dsDNA, one strand shown
# T7 sequence: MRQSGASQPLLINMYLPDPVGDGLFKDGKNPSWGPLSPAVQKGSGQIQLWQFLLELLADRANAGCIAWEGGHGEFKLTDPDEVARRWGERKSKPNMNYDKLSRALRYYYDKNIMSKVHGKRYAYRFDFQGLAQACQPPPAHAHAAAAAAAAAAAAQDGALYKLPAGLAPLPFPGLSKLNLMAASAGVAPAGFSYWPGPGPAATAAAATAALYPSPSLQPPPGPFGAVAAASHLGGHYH
# Outline: as §1
# ETV5 = ETV5 (Homo sapiens, UniProt P41161 1-510); conditions: protein: recombinant; tags: N-terminal GST; dsDNA, one strand shown
# ETV5, sequence (P41161 whole entry): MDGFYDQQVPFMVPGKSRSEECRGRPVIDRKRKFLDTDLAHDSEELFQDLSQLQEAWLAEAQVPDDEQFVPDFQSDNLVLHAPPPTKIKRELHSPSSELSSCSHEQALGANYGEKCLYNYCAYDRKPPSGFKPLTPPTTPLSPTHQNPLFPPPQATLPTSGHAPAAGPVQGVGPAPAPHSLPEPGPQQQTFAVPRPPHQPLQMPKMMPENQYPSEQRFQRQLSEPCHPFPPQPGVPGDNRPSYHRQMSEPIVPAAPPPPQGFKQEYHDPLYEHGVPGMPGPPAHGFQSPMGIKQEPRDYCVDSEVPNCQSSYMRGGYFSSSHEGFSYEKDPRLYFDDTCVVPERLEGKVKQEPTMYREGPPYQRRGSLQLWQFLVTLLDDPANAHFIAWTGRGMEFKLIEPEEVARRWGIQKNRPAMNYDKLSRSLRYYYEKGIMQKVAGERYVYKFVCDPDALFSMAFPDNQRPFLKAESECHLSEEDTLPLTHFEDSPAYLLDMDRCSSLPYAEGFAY
# Outline: as §1
# HSF1 = HSF1 (Homo sapiens, UniProt Q00613 1-529); conditions: protein: recombinant; tags: N-terminal GST; chain copies: 3; dsDNA, one strand shown
# HSF1, sequence (Q00613 whole entry): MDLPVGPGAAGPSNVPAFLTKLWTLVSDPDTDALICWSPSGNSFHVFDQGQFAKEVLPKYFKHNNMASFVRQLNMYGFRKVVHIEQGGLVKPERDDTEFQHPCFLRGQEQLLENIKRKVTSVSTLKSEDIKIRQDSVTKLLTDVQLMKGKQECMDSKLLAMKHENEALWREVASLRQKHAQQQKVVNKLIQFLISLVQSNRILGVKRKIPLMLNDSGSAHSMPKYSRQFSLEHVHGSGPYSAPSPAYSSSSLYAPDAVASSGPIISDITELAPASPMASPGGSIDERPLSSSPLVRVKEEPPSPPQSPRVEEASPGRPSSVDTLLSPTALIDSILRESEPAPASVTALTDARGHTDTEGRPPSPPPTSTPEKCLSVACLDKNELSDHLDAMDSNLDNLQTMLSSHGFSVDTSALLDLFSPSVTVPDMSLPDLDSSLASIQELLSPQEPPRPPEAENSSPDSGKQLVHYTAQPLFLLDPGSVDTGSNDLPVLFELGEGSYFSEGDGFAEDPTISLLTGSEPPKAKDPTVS
# Outline: as §1
# SPIC = target: T8, SPIC (Homo sapiens, UniProt Q8N5J4 1-248); conditions: protein: recombinant; tags: N-terminal GST; dsDNA, one strand shown
# T8 sequence: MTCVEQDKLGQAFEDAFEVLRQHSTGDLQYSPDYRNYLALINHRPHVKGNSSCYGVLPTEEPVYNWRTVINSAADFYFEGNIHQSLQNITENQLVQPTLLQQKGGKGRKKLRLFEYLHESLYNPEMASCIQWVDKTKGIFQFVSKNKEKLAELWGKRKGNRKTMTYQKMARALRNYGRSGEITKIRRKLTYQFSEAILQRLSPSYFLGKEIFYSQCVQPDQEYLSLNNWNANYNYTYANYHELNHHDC
# Outline: as §1
# ELF4 = ELF4 (Homo sapiens, UniProt Q99607 1-663); conditions: protein: recombinant; tags: N-terminal GST; dsDNA, one strand shown
# ELF4, sequence (Q99607 whole entry): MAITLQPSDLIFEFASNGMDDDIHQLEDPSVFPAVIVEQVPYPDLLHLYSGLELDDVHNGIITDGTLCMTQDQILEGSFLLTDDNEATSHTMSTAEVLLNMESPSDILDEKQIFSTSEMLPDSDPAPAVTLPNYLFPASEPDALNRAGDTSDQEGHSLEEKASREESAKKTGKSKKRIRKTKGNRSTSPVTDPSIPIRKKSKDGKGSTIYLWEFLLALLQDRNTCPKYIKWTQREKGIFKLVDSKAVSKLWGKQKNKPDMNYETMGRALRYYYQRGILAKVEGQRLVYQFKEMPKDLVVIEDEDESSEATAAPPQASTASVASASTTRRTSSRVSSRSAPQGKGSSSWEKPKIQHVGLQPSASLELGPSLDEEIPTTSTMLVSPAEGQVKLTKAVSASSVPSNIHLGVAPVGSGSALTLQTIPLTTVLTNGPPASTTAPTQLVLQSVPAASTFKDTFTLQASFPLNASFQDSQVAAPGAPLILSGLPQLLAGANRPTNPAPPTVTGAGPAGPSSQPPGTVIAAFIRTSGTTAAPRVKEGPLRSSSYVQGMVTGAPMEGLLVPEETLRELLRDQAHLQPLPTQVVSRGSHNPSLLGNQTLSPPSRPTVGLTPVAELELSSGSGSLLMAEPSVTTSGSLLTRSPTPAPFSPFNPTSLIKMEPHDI
# Outline: as §1
# ELK4 = target: T9, ELK4 (Homo sapiens, UniProt P28324-2 1-405); conditions: protein: recombinant; tags: N-terminal GST; dsDNA, one strand shown
# T9 sequence: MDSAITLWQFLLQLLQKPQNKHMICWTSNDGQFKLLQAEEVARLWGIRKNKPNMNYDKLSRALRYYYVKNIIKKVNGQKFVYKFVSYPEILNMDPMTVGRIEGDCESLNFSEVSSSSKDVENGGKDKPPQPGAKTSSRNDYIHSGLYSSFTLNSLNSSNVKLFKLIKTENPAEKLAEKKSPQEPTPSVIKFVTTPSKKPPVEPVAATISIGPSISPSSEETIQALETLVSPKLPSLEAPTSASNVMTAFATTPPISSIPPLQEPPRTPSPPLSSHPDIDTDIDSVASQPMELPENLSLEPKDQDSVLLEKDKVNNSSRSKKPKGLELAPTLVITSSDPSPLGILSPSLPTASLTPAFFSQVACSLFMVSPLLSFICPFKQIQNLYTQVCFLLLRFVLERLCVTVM
# Outline: as §1
# ETV2 = target: T10, ETV2 (Homo sapiens, UniProt O00321 1-342); conditions: protein: recombinant; tags: N-terminal GST; dsDNA, one strand shown
# T10 sequence: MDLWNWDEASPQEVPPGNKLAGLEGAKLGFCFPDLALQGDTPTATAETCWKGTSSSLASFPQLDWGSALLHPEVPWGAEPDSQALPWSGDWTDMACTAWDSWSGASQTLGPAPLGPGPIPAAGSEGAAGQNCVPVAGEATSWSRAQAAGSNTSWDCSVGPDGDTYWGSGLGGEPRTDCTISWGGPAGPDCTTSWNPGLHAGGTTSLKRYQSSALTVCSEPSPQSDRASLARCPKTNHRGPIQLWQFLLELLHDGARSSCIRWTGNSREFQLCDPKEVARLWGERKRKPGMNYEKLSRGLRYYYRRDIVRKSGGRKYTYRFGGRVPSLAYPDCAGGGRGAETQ
# Outline: as §1
# ELF3 = target: T11, ELF3 (Homo sapiens, UniProt P78545 1-371); conditions: protein: recombinant; tags: N-terminal GST; dsDNA, one strand shown
# T11 sequence: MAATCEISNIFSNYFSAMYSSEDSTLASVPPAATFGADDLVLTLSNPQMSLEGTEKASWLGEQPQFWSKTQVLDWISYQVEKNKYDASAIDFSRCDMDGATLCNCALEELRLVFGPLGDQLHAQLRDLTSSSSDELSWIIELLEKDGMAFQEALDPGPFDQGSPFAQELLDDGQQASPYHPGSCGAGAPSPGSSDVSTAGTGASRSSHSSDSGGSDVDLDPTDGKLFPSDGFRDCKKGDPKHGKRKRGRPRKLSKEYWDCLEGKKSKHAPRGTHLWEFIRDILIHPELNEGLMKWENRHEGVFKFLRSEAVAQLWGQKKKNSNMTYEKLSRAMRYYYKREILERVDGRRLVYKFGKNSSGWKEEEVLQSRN
# Outline: as §1
# CRX = CRX (Homo sapiens, UniProt O43186 1-299); conditions: protein: recombinant; tags: N-terminal GST; dsDNA, one strand shown
# CRX, sequence (O43186 whole entry): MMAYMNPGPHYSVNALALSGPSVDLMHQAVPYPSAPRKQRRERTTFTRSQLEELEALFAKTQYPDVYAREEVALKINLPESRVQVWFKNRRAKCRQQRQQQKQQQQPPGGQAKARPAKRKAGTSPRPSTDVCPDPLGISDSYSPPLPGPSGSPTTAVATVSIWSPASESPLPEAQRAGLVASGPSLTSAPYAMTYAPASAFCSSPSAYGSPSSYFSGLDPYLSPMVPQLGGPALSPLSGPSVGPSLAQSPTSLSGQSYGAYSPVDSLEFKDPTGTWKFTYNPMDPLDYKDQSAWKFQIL
# Outline: as §1
# ETV1 = ETV1 (Homo sapiens, UniProt P50549 1-477); conditions: protein: recombinant; tags: N-terminal GST; dsDNA, one strand shown
# ETV1, sequence (P50549 whole entry): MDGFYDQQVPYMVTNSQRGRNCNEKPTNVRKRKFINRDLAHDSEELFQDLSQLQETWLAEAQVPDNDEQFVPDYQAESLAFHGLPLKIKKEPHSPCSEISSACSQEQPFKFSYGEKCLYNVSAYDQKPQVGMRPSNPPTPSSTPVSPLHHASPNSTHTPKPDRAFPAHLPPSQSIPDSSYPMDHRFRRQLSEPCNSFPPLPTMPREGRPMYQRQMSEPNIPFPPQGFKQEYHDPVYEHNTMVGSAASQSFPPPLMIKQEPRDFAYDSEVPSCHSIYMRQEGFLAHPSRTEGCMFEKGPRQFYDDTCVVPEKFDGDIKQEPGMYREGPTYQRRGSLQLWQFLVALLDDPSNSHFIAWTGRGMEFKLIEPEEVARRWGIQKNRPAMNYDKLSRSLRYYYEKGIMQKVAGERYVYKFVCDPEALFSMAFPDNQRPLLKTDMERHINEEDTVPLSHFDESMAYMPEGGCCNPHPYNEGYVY
# Outline: as §1
sequence,measurement,setting,value
TAACAA,binding signal,FLI1,"1.22 fold enrichment (6-mer frequency, TF over GST control)"
same,binding signal,ELK1,"1.22 fold enrichment (6-mer frequency, TF over GST control)"
same,binding signal,GABPA,"1.14 fold enrichment (6-mer frequency, TF over GST control)"
same,binding signal,ERG,"1.18 fold enrichment (6-mer frequency, TF over GST control)"
same,binding signal,ELF1,"1.2 fold enrichment (6-mer frequency, TF over GST control)"
same,binding signal,EHF,"1.19 fold enrichment (6-mer frequency, TF over GST control)"
same,binding signal,SPI1,"1.14 fold enrichment (6-mer frequency, TF over GST control)"
same,binding signal,SPIB,"1.13 fold enrichment (6-mer frequency, TF over GST control)"
same,binding signal,ELK3,"1.34 fold enrichment (6-mer frequency, TF over GST control)"
same,binding signal,FEV,"1.18 fold enrichment (6-mer frequency, TF over GST control)"
same,binding signal,ETV5,"1.12 fold enrichment (6-mer frequency, TF over GST control)"
same,binding signal,HSF1,"1.25 fold enrichment (6-mer frequency, TF over GST control)"
same,binding signal,SPIC,"1.12 fold enrichment (6-mer frequency, TF over GST control)"
same,binding signal,ELF4,"1.19 fold enrichment (6-mer frequency, TF over GST control)"
same,binding signal,ELK4,"1.15 fold enrichment (6-mer frequency, TF over GST control)"
same,binding signal,ETV2,"1.26 fold enrichment (6-mer frequency, TF over GST control)"
same,binding signal,ELF3,"1.28 fold enrichment (6-mer frequency, TF over GST control)"
same,binding signal,CRX,"1.48 fold enrichment (6-mer frequency, TF over GST control)"
same,binding signal,ETV1,"1.2 fold enrichment (6-mer frequency, TF over GST control)"

# — PMC7862700, “An all-to-all approach to the identification of sequence-specific readers for epigenetic DNA modifications on cytosine”
